Publication PMC11006913
Positions count from the first letter of the chain named.

Legend:
Assay in all cases: PBM; 200 nM protein, PBS
Details in all cases: dsDNA, one strand shown
VENTX [1] = target: T1, VENTX (Homo sapiens, UniProt O95231 78-163, R121Q)
T1 sequence: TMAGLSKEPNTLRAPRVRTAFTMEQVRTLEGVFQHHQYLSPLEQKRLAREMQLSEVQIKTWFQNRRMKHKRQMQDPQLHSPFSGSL

VENTX [2] = target: T2, VENTX (Homo sapiens, UniProt O95231 78-163)
T2 sequence: T1 sequence with Q44R

ALX4 [3] = target: ALX4 (Homo sapiens, UniProt Q9H161 200-286)
ALX4 (Homo sapiens, UniProt Q9H161 200-286), sequence (Q9H161 200-286): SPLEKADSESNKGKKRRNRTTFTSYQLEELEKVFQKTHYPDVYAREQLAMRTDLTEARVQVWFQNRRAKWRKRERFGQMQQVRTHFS

VENTX [4] = target: T3, VENTX (Homo sapiens, UniProt O95231 78-163, Y115F)
T3 sequence: T1 sequence with Y38F, Q44R

ALX4 [5] = target: ALX4 (Homo sapiens, UniProt Q9H161 200-286, Q225E)
ALX4 (Homo sapiens, UniProt Q9H161 200-286, Q225E), sequence (Q9H161 200-286 Q225E): as the sequence (Q9H161 200-286) above, with Q26E counted along it

PRRX1 [6] = target: PRRX1 (Homo sapiens, UniProt P54821 80-166, F113S)
PRRX1 (Homo sapiens, UniProt P54821 80-166, F113S), sequence (P54821 80-166 F113S): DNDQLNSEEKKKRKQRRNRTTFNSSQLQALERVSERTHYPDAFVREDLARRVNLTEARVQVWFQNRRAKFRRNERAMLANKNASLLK

PRRX1 [7] = target: PRRX1 (Homo sapiens, UniProt P54821 80-166)
PRRX1 (Homo sapiens, UniProt P54821 80-166), sequence (P54821 80-166): as the sequence (P54821 80-166 F113S) above, with S34F counted along it

HOXA7 [8] = target: HOXA7 (Homo sapiens, UniProt P31268 116-202)
HOXA7 (Homo sapiens, UniProt P31268 116-202), sequence (P31268 116-202): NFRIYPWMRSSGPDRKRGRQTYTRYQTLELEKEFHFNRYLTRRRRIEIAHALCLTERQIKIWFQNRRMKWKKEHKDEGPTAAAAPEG

HOXB6 [9] = target: HOXB6 (Homo sapiens, UniProt P17509 132-218, K202E)
HOXB6 (Homo sapiens, UniProt P17509 132-218, K202E), sequence (P17509 132-218 K202E): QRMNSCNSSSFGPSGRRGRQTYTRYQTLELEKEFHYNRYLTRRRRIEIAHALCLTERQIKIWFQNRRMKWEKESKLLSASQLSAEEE

HOXA7 [10] = target: HOXA7 (Homo sapiens, UniProt P31268 116-202, W177C)
HOXA7 (Homo sapiens, UniProt P31268 116-202, W177C), sequence (P31268 116-202 W177C): as the sequence (P31268 116-202) above, with W62C counted along it

HOXB6 [11] = target: HOXB6 (Homo sapiens, UniProt P17509 132-218)
HOXB6 (Homo sapiens, UniProt P17509 132-218), sequence (P17509 132-218): as the sequence (P17509 132-218 K202E) above, with E71K counted along it

PAX4 [12] = target: T4, PAX4 (Homo sapiens, UniProt O43316 9-242, R200K)
T4 sequence: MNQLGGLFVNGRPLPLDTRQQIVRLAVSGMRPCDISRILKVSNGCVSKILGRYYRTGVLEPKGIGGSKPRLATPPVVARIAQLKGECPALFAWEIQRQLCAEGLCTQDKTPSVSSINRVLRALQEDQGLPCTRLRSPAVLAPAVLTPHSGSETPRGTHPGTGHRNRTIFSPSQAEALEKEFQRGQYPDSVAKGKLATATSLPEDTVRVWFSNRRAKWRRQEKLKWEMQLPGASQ

PAX4 [13] = target: T5, PAX4 (Homo sapiens, UniProt O43316 9-242)
T5 sequence: T4 sequence with K192R

NKX2-6 = target: T6, NKX2-6 (Homo sapiens, UniProt A6NCS4 118-204, R150C)
T6 sequence: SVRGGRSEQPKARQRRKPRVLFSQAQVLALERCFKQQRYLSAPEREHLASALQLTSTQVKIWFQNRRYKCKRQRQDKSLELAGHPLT

PAX4 [14] = target: T7, PAX4 (Homo sapiens, UniProt O43316 9-242, R200Q)
T7 sequence: T4 sequence with K192Q

PAX4 [15] = target: T8, PAX4 (Homo sapiens, UniProt O43316 9-242, F177V)
T8 sequence: T4 sequence with F169V, K192R

PAX4 [16] = target: T9, PAX4 (Homo sapiens, UniProt O43316 9-242, F177Y)
T9 sequence: T4 sequence with F169Y, K192R

PAX4 [17] = target: T10, PAX4 (Homo sapiens, UniProt O43316 9-242, R227W)
T10 sequence: T4 sequence with K192R, R219W

CGTCGACG
binding signal (VENTX [1]): 7.98 upbm affinity estimate (log intensity, higher = more binding, comparable within an allelic series)
binding signal (VENTX [2]): 7.91 upbm affinity estimate (log intensity, higher = more binding, comparable within an allelic series)
binding signal (ALX4 [3]): 7.89 upbm affinity estimate (log intensity, higher = more binding, comparable within an allelic series)
binding signal (VENTX [4]): 8.1 upbm affinity estimate (log intensity, higher = more binding, comparable within an allelic series)
binding signal (ALX4 [5]): 7.93 upbm affinity estimate (log intensity, higher = more binding, comparable within an allelic series)

GCCAACCC
binding signal (VENTX [1]): 8.11 upbm affinity estimate (log intensity, higher = more binding, comparable within an allelic series)
binding signal (VENTX [2]): 7.96 upbm affinity estimate (log intensity, higher = more binding, comparable within an allelic series)
binding signal (PRRX1 [6]): 9.36 upbm affinity estimate (log intensity, higher = more binding, comparable within an allelic series)
binding signal (VENTX [4]): 8.24 upbm affinity estimate (log intensity, higher = more binding, comparable within an allelic series)
binding signal (PRRX1 [7]): 9.21 upbm affinity estimate (log intensity, higher = more binding, comparable within an allelic series)

CTAATCGA
binding signal (VENTX [1]): 11.6 upbm affinity estimate (log intensity, higher = more binding, comparable within an allelic series)
binding signal (VENTX [2]): 12.5 upbm affinity estimate (log intensity, higher = more binding, comparable within an allelic series)
binding signal (VENTX [4]): 11.1 upbm affinity estimate (log intensity, higher = more binding, comparable within an allelic series)

AAATTGAT
binding signal (VENTX [1]): 10.3 upbm affinity estimate (log intensity, higher = more binding, comparable within an allelic series)
binding signal (VENTX [2]): 10.7 upbm affinity estimate (log intensity, higher = more binding, comparable within an allelic series)
binding signal (VENTX [4]): 9.99 upbm affinity estimate (log intensity, higher = more binding, comparable within an allelic series)

GGCCATTA
binding signal (VENTX [1]): 11.6 upbm affinity estimate (log intensity, higher = more binding, comparable within an allelic series)
binding signal (VENTX [2]): 12.3 upbm affinity estimate (log intensity, higher = more binding, comparable within an allelic series)
binding signal (HOXA7 [8]): 11.2 upbm affinity estimate (log intensity, higher = more binding, comparable within an allelic series)
binding signal (VENTX [4]): 11.4 upbm affinity estimate (log intensity, higher = more binding, comparable within an allelic series)
binding signal (HOXB6 [9]): 9.75 upbm affinity estimate (log intensity, higher = more binding, comparable within an allelic series)
binding signal (HOXA7 [10]): 8.67 upbm affinity estimate (log intensity, higher = more binding, comparable within an allelic series)
binding signal (HOXB6 [11]): 11.8 upbm affinity estimate (log intensity, higher = more binding, comparable within an allelic series)

CGGCCCCA
binding signal (VENTX [1]): 8.18 upbm affinity estimate (log intensity, higher = more binding, comparable within an allelic series)
binding signal (VENTX [2]): 8.34 upbm affinity estimate (log intensity, higher = more binding, comparable within an allelic series)
binding signal (PAX4 [12]): 9.24 upbm affinity estimate (log intensity, higher = more binding, comparable within an allelic series)
binding signal (VENTX [4]): 8.08 upbm affinity estimate (log intensity, higher = more binding, comparable within an allelic series)
binding signal (PAX4 [13]): 9.19 upbm affinity estimate (log intensity, higher = more binding, comparable within an allelic series)
binding signal (NKX2-6): 9.36 upbm affinity estimate (log intensity, higher = more binding, comparable within an allelic series)
binding signal (PAX4 [14]): 9.28 upbm affinity estimate (log intensity, higher = more binding, comparable within an allelic series)
binding signal (PAX4 [15]): 9.21 upbm affinity estimate (log intensity, higher = more binding, comparable within an allelic series)
binding signal (PAX4 [16]): 9.24 upbm affinity estimate (log intensity, higher = more binding, comparable within an allelic series)
binding signal (PAX4 [17]): 9.25 upbm affinity estimate (log intensity, higher = more binding, comparable within an allelic series)

CCAAGGGC
binding signal (VENTX [1]): 8.09 upbm affinity estimate (log intensity, higher = more binding, comparable within an allelic series)
binding signal (VENTX [2]): 8.33 upbm affinity estimate (log intensity, higher = more binding, comparable within an allelic series)
binding signal (VENTX [4]): 8.21 upbm affinity estimate (log intensity, higher = more binding, comparable within an allelic series)
